This note sets out measurements from PubChem BioAssay (NCATS).

Several values for one entry are separate records, joined by “and”; a condition that tells them apart may be missing. Equal entries are not always repeated. Inconclusive results are not listed. Where a structure was tested more than once in an assay, its records may differ in their call. Activity calls are given as the source filed them. Unless noted, the call rests on the fitted dose curve; in most records, active means well fitted curve in the direction sought with a large enough effect; inconclusive means small, poorly fitted or top-dose-only effect, or another doubt; inactive means no such curve, though single readings can be large; an effect the other way counts as inactive or inconclusive.

Experiment [1] in a line: qHTS for compounds that reverse cellular toxicity of Amyloid beta (A-beta) peptide in yeast: LOPAC Validation Assay (AID 720559).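 Further: plate controls were DMSO for no effect and equimolar ferric chloride plus clioquinol rescue for full effect.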 Summed up: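 OD600 growth readout after 48 hr at 30 C; A-beta-toxic yeast plus pinned compounds in medium. Normalization: DMSO = negative, equimolar FeCl3 + clioquinol = positive.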
Experiment [2] can be described thus: qHTS for Activators of Parkin Expression: LOPAC Validation Assay (NLuc Reporter) (AID 720572). In short, it runs like this: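 NLuc signal, read 10 min after reagent and following a prior FLuc read, is normalized to DMSO (0) and positive controls (100%). Cells: neuronal Parkin-promoter coincidence reporter line; compounds tested 7-point, 24 h, 37 C, 5% CO2.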

Experiment [3] is described as follows: qHTS for Activators of Parkin Expression: LOPAC Validation Assay (FLuc Reporter) (AID 720573). Summed up:
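FLuc luminescence read-out from a neuronal line expressing a Parkin-promoter-driven coincidence reporter. Cells treated 24 h at 37 C, 5% CO2 with compounds at 7 concentrations; signal increase normalized to DMSO and positive control.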

Experiment [4] can be described thus: qHTS assay for small molecule agonists of the antioxidant response element (ARE) signaling pathway measured by Nrf2-dependant transcriptional activity (AID 720636; active means well fitted curve in the direction sought with a large enough effect in the repeat runs; an effect the other way counts as inactive or inconclusive;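 further: HepG2 cells with an ARE-driven luciferase reporter; % of control where 0% means no effect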). In short, it runs like this: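 First, ARE-luc HepG2 cells attached for 6 hr at 37 C in 1% dialyzed FBS medium. Next, compound or DMSO was added and incubated 16 hr. Finally, ONE-Glo reagent was added and luminescence measured after 30 min.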

A short description of experiment [5]: qHTS assay for small molecule agonists of the antioxidant response element (ARE) signaling pathway measured by Nrf2-dependant transcriptional activity - cell viability counter screen (AID 720653; active means well fitted curve in the direction sought with a large enough effect in the repeat runs; an effect the other way counts as inactive or inconclusive; further: on the % scale 0 is the no-effect control and ±100 the full control effect). The note with it: ARE-bla HepG2 viability, CellTiter-Glo ATP luminescence, 16 h; max response: stronger effect = lower value. In short, it runs like this: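 ARE-bla HepG2 cells treated with compounds for 16 h at 37C; this counter screen measures viability as intracellular ATP by CellTiter-Glo luminescence after 30 min at room temperature.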

In experiment [6] the target is T1, Hexokinase-4 (Homo sapiens) + Glucokinase regulatory protein (Homo sapiens) (UniProt P35557+Q14397). In words: qHTS assay for inhibitors of recombinant human GCK-GKRP interaction: Diaphorase-coupled assay (AID 743205). In short, it runs like this:
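Resorufin fluorescence (525/590 nm), read each minute over 30 min, reports GCK activity coupled via G6PDH and diaphorase. Reaction: 10 nM GST-GCK, 10 nM FLAG-GKRP, 5 mM glucose, 0.4 mM ATP, 0.15 mM NADP+, 0.1 mM resazurin.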

Experiment [7] concerns the target T1, Hexokinase-4 (Homo sapiens) + Glucokinase regulatory protein (Homo sapiens). Kind of experiment: qHTS assay for inhibitors of recombinant human GCK-GKRP interaction: ADP-Glo assay (AID 743206).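 Further: plate controls were DMSO plus enzyme for no effect and no enzyme for full effect.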 Summed up: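 Pin-transferred compounds meet a 15 nM GST-GCK/15 nM FLAG-GKRP/2 uM S6P mix (dispense concentrations). ATP is then added to 0.4 mM final with 5 mM glucose, and the reaction runs 60 min at room temperature. ADP is quantified luminescently.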

Experiment [8] has the same target. In words: qHTS assay for inhibitors of recombinant human GCK-GKRP interaction: HTRF assay (AID 743207).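 Further: 0% = DMSO with GCK present and -100% = DMSO wells lacking GCK.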 In short, it runs like this: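 HTRF read-out (ex 320 nm; 615/665 nm emission) after 60 min RT equilibration of 5 nM GST-GCK, 5 nM FLAG-GKRP, 2 uM S6P, compound and anti-FLAG/anti-GST detection antibodies; signal normalized between DMSO wells with and without GCK.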

The nature of experiment [9]: qHTS Assay for Identifying Gametocytocidal Compounds (AID 743244).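 Further: on the % scale 0 is the no-effect control and ±100 the full control effect; actives lower the fluorescent signal which means gametocytes are killed.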 The note with it: P. falciparum 3D7 stage III-V gametocytes, alamarBlue, 72 h; max response: stronger effect = lower value. In short, it runs like this: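 A resazurin-based viability read-out was applied to mature P. falciparum gametocytes: 72 h compound treatment, then 24 h dye incubation, with falling fluorescence signalling gametocytocidal effect.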

The nature of experiment [10]: qHTS assay for cell viability of HEK293 cells (AID 743288). Further: nearly all actives have a fitted effect of over 50% in size. Further: potency means the concentration at half of the fitted maximal effect. On max response: on the % scale 0 is the no-effect control and ±100 the full control effect. As to conditions: ATP luminescence (CellTiter-Glo), 18 h; max response: stronger effect = lower value. Summed up: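 ATP luminescence (CellTiter-Glo) reports metabolically competent cell number after parental HEK293 cells, 2,000/well, were treated with DMSO-dissolved compounds for 18 h at 37 C; reagent incubation 30 min, room temperature.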

Experiment [11] in a line: qHTS assay for cell viability of the p53RE-bla HCT-116 cell line (AID 743292). Further: nearly all actives have a fitted effect of over 55% in size. Further: potency means the concentration at half of the fitted maximal effect. In short, it runs like this:
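Quantitative high-throughput format: compounds in DMSO were pinned onto p53RE-bla HCT-116 cells (4,000/well) and incubated 16 h at 37 C. Total intracellular ATP, read by CellTiter-Glo luminescence, reflects viable cell number.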

Experiment [12] is described as follows: qHTS profiling of the MIPE4 collection as inhibitors of Plasmodium falciparum (3D7) proliferation (AID 743344; call rule not given here;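 further: scaled between DMSO vehicle wells and 0.29 µM artemisinin as full inhibition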). The note with it: P. falciparum 3D7 in erythrocytes, SYBR Green DNA fluorescence, 72 h; at 28.5 µM (top of the series) unless noted. In short, it runs like this: (§1)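 Parasite DNA was quantified by SYBR Green I fluorescence (ex 485, em 535 nm) after overnight lysis in saponin/Triton buffer at room temperature. Cultures at 0.3% parasitemia and 2.5% hematocrit were first exposed to compound for 72 h at 37 C; signals were normalised to artemisinin (0.29 uM) and vehicle wells.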

Experiment [13] is described as follows: qHTS profiling of the MIPE4 collection as inhibitors of Plasmodium falciparum (DD2) proliferation (AID 743345; call rule not given here). The note with it: P. falciparum Dd2 in erythrocytes, SYBR Green DNA, 72 h; at 28.5 µM (top of the series) unless noted. In short, it runs like this:
as §1

Experiment [14] in a line: qHTS profiling of the MIPE4 collection as inhibitors of Plasmodium falciparum (DD2) proliferation (Rep 2) (AID 743346; call rule not given here). The note with it: P. falciparum Dd2 in erythrocytes, SYBR Green DNA, 72 h; at 28.5 µM (top of the series) unless noted. In short, it runs like this:
as §1

Experiment [15] in a line: qHTS assay for small molecule antagonists of the retinoid-related orphan receptor gamma (ROR-gamma) signaling pathway - cell viability counter screen (AID 720652; active means well fitted curve in the direction sought with a large enough effect in the repeat runs; an effect the other way counts as inactive or inconclusive;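 further: CHO reporter cells with doxycycline-induced ROR-gamma expression; compound exposure lasted 16 hr before ATP read; on the % scale 0 is the no-effect control and ±100 the full control effect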). Summed up:
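Steps: seed CHO cells bearing TET-inducible ROR and ROR response element-luciferase; rest 5 hr at 37 C; add compound, then doxycycline; incubate 16 hr; add CellTiter-Glo and read luminescence as ATP-based viability.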

A short description of experiment [16]: qHTS profiling of the MIPE4 collection as inhibitors of Plasmodium falciparum (HB3) proliferation (AID 743347; call rule not given here;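 further: plate controls were DMSO vehicle wells for no effect and artemisinin wells for full effect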). The note with it: P. falciparum HB3 in erythrocytes, SYBR Green DNA, 72 h; at 28.5 µM (top of the series) unless noted. In short, it runs like this:
as §1

T1 sequence (P35557 whole entry, looked up): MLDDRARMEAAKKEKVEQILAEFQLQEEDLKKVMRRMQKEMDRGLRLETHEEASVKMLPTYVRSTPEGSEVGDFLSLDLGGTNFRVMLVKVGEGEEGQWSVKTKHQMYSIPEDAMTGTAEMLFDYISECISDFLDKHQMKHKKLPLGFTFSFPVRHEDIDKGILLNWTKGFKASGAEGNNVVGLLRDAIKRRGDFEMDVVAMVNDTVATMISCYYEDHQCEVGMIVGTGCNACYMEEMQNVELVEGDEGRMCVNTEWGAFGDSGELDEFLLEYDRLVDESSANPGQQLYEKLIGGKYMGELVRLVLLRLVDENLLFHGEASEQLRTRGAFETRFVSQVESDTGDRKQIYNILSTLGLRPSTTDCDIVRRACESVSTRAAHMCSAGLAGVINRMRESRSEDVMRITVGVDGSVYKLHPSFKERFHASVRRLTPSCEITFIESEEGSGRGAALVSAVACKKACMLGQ
T1 sequence (Q14397 whole entry, looked up): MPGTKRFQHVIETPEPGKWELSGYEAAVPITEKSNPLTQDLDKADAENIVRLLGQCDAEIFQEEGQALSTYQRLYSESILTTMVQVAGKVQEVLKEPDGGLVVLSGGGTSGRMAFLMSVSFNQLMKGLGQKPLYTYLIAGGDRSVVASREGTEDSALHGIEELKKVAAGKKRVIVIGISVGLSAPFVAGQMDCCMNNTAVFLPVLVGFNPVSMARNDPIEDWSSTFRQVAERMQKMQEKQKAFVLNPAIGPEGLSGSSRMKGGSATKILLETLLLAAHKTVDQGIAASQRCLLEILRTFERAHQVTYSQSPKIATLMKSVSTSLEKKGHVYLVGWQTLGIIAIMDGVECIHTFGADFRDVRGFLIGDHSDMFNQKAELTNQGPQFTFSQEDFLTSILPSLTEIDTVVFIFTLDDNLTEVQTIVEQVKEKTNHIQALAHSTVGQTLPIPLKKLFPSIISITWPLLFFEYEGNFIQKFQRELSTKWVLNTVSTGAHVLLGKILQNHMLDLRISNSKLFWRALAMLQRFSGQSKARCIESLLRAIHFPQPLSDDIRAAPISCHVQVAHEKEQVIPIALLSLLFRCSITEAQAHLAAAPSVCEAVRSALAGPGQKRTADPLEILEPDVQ

Turning to `CC(=O)[C@H]1CC[C@H]2[C@@H]3CCC4=CC(=O)CC[C@]4(C)[C@H]3CC[C@]12C`, the molecule was called inactive in experiment [1], in experiment [2], in experiment [3], in experiment [4], in experiment [6] and in experiment [7]. Further, in experiment [8], the outcome was inactive. Also, the max response in experiment [5] is -18% (inactive) and -11.7% (inactive) and -23.6% (inactive); in experiment [9], -0.829% (inactive) and 23.1% (inactive); in experiment [10], -28% (inactive). In experiment [10], the Potency is 44.7 µM (active). In addition, in experiment [11], the Potency entry is “inactive”.

With `O=C(O)C1CCCN(CCC=C(c2ccccc2)c2ccccc2)C1` (configuration not stated), the outcome in [1], in experiment [2], in experiment [3], in experiment [6], in experiment [7] and in [8] was inactive. Further, in [9], the max response is 17.5% (inactive). This molecule had a parasite growth, % of DMSO control in [12] of 82.1%. Besides, the parasite growth remaining, % of DMSO control (lower = more inhibition) in experiment [13] is 103%. Also, in experiment [14], the parasite growth, % of control (lower = inhibition) amounted to 72.1%.

Turning to `Cc1noc(NS(=O)(=O)c2ccc(N)cc2)c1C`, the outcome in [4] was inactive. In addition, the Potency entry in [15] and in [11] was “inactive” throughout. Also, the max response in experiment [5] is -4.33% (inactive) and -0.699% (inactive); in [9], -10.4% (inactive) and -5.26% (inactive); in experiment [10] it was -2.22% (inactive) and 5.06% (inactive). This molecule also returned a parasite growth, % of DMSO control in experiment [12] of 96.2%. Besides, the parasite growth remaining, % of DMSO control (lower = more inhibition) in experiment [13] is 98.9%. Besides, in experiment [14], the parasite growth, % of control (lower = inhibition) turned out to be 103%.

With `Nc1nc(N)c2nc(CNc3ccc(C(=O)NC(CCC(=O)O)C(=O)O)cc3)cnc2n1` (configuration not stated), the molecule was classed as inactive in experiment [1], in experiment [2], in experiment [3], in experiment [4], in [6] and in experiment [7]. Besides, the result in experiment [8] was inactive. In experiment [9], the max response was 32.7% (inactive). Further, the Potency in [11] is 0.0891 µM (active). In experiment [12], the parasite growth, % of DMSO control was determined as 25%. Besides, the parasite growth remaining, % of DMSO control (lower = more inhibition) in experiment [13] is 7.65%. Besides, the parasite growth, % of control (lower = inhibition) in experiment [14] came out at 21%.

On to `NC(N)=NC(N)=NCCc1ccccc1`, for which the call in [4] was inactive. The Potency result in experiment [15] and in [11] was “inactive” in each case. In addition, the max response in experiment [5] is -24.7% (inactive) and -24.4% (inactive); in experiment [9], 18.8% (inactive) and 0.965% (inactive); in experiment [10], -5.89% (inactive) and -15.7% (inactive). In [12], this molecule showed a parasite growth, % of DMSO control of 21.2%. Also, in experiment [13], the parasite growth remaining, % of DMSO control (lower = more inhibition) worked out at 38.8%. Also, the parasite growth, % of control (lower = inhibition) in experiment [14] worked out at 47%. This molecule also came in with a growth, % of control in experiment [16] of 50.7%.

For `CC[C@H](C)C(=O)O[C@H]1C[C@@H](C)C=C2C=C[C@H](C)[C@H](CC[C@@H]3C[C@@H](O)CC(=O)O3)[C@H]21`, the call in experiment [4] was inactive. Moreover, the max response in experiment [5] was -3.79% (inactive); in [9], 4.74% (inactive); in experiment [10], -9.34% (inactive). Also, the Potency result in experiment [11] was “inactive”. For the same molecule, the parasite growth, % of DMSO control in experiment [12] was 73.9%. In addition, the parasite growth remaining, % of DMSO control (lower = more inhibition) in experiment [13] came out at 103%. Further, the parasite growth, % of control (lower = inhibition) in experiment [14] is 83.7%. In addition, the growth, % of control in [16] was determined as 85.6%.
